Assay results from PubChem BioAssay (NCI).
This is part of a sample that, as a whole, favours compounds with a hit. Of some 83,000 tested, about 20% had one in any assay.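 Results are percent growth after 48 hours of single-concentration exposure. 100 means growth as in untreated cells, lower positive values show inhibition; negative values down to -100 show cell death.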 Calls of active or inactive are those of the source. How the source made its calls: active means growth percent below 10; inactive means the rest.

Assays:
Experiment in all cases: NCI-60 one-dose screen, 48 h (100 = growth as untreated, 0 = no growth, -100 = all killed)
Settings in all cases: 10 µM unless noted
[1] = tested on: NCI-H23 lung
[2] = tested on: NCI-H226 lung
[3] = tested on: NCI-H322M lung
[4] = tested on: HOP-62 NSCLC
[5] = tested on: NCI-H460 lung
[6] = tested on: HOP-92 NSCLC
[7] = tested on: NCI-H522 lung
[8] = tested on: A549/ATCC NSCLC
[9] = tested on: 786-0 renal
[10] = tested on: COLO 205 colon

Measured: growth

Cc1cccc2c3c(sc12)C(c1ccc(Cl)cc1)C(C#N)=C(N)O3 (stereo not given)
active: [5] 9.2% | [10] -21.2%
inactive: [1] 21.4% | [2] 26.4% | [3] 49.1% | [4] 38.7% | [6] 89.7% | [7] 13.7% | [8] 30.1% | [9] 29%

CCOC(=O)c1nc(Nc2ccc(C(C)=O)cc2)sc1C
inactive: [1] 94.1% | [2] 98.8% | [3] 96.2% | [4] 105% | [5] 105% | [6] 108% | [7] 87.2% | [8] 94.3% | [9] 96.5% | [10] 106%

OC(c1ccccc1)C(NC(Cc1ccccc1)c1ccccc1)c1ccccc1 (stereo not given)
inactive: [1] 81.8% | [2] 82.1% | [3] 93.2% | [4] 88% | [5] 91.7% | [6] 65.3% | [7] 67.1% | [8] 73.3% | [9] 81.4% | [10] 101%

CC(=O)CC[C@H]1C(=O)N[C@@H](C(C)C)C(=O)N[C@@H](Cc2cc(O)cc(F)c2)C(=O)N2CCC[C@H](N2)C(=O)O[C@H](/C(C)=C/C=C/C(=O)OC(C)(C)C)C/C=C/C=C/[C@H](O)[C@H](C)[C@H]1O
inactive: [1] 42.2% | [2] 76.8% | [3] 69.2% | [4] 44.9% | [5] 13.3% | [6] 55.2% | [7] 43.8% | [8] 49.9% | [9] 36.2% | [10] 51.7%

c1cc(NCCc2ccncc2)nc(-n2cnc3ccccc32)c1
inactive: [1] 95.3% | [2] 76.6% | [3] 81.4% | [4] 90.7% | [5] 79% | [6] 93% | [7] 78.8% | [8] 78.8% | [9] 92% | [10] 123%

O=C(CCN1C(=O)/C(=C/c2ccc(O)cc2)SC1=S)Nc1ccccc1
inactive: [1] 91.9% | [2] 90.9% | [3] 95% | [4] 85.9% | [5] 106% | [6] 89.6% | [7] 80.1% | [8] 93.3% | [9] 105% | [10] 125%

O=c1c2cc(C(F)(F)F)ccc2sc2c(NCCCNCCO)nc3ccccc3c12
inactive: [1] 45% | [2] 75.7% | [3] 58.5% | [4] 40.7% | [6] 27.9% | [9] 43%
active: [5] -82.3% | [7] -22.2% | [8] -29.6% | [10] -53.2%

COc1ccc2sc3c(NCCCN(C)C)nc4ccccc4c3c(=O)c2c1
inactive: [1] 56.7% | [2] 82.4% | [3] 80.3% | [4] 74.7% | [6] 20% | [7] 79.4% | [8] 73.9% | [9] 68.5%
active: [5] -69.5% | [10] -1.26%

C=C1C(=O)O[C@H]2[C@H]1CC/C(COC(=O)CCC(=O)NCCOCCOCC(=O)Nc1ccc(OC)c(C(N)=O)c1O)=C\CC[C@@]1(C)O[C@@H]21
inactive: [1] 101% | [2] 55.5% | [3] 101% | [4] 90.3% | [5] 79.3% | [6] 68.6% | [7] 26.5% | [8] 91.4% | [9] 91.8% | [10] 63.7%

Cc1nc(S(=O)(=O)c2ccccc2)c(S(=O)(=O)Cc2ccc([N+](=O)[O-])cc2)o1
inactive: [1] 103% | [2] 88% | [3] 100% | [4] 88.4% | [5] 98.5% | [6] 83.1% | [7] 68.8% | [8] 97.6% | [9] 89.1% | [10] 112%

Cc1ccc(/C=C(\C#N)n2nc3cccc(F)c3n2)cc1
inactive: [1] 83.7% | [2] 92.9% | [3] 88.7% | [4] 93.9% | [5] 96.3% | [6] 55.7% | [7] 74.9% | [8] 97.7% | [9] 83.7% | [10] 122%

CCCCCCn1c(-c2ccc(C(=O)O/N=C(\N)c3ccc(OC)cc3)cc2)nc(-c2ccccc2)c1-c1ccccc1
inactive: [2] 62.6% | [3] 69.4% | [4] 26.4%
active: [1] -63.9% | [5] -10.3% | [6] -63% | [7] -59% | [8] -33.9% | [9] -66.8% | [10] -14%

CN(C)CCS(=O)(=O)Nc1cc(-c2ccc3ncc(C#N)c(Nc4ccc(F)c(Cl)c4)c3c2)cnc1Cl
active: [1] -28.5% | [2] -15.2% | [3] -54.5% | [4] 0.0433% | [5] 0.906% | [6] -17.9% | [7] -39.8% | [8] -30.5% | [9] -20.1% | [10] -80.8%

Oc1ccc(CCl)c2cccnc12
inactive: [1] 59.4% | [2] 101% | [3] 71.9% | [4] 92.8% | [5] 55% | [6] 89.2% | [7] 52.6% | [8] 76.1% | [9] 97.6% | [10] 35.9%
